# PubChem BioAssay (NCATS)
# Inconclusive results are not listed. The source made the active and inactive calls. Calls come from the whole dose curve; as a rule, active = well fitted activation curve with a large enough effect; inconclusive = small, poorly fitted or top-dose-only effect; inactive = flat fitted curve, though single readings scatter. Where a SMILES comes first, the peptide text is derived from it.
# Assay: Primary redox qHTS assay for identification of artifact compounds. (AID 1845223);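 note: 0% = DMSO and 100% = reference compound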
# Details: Amplex Red/HRP redox cycling with DTT, fluorescence; series mostly up to 53.8 µM; redox activity (% of DA3003): at the top concentration
# Outline: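 Redox-cycling detection via DTT (250 uM final) oxidation coupled to Amplex Red (25 uM)/HRP (250 mU/mL) in HBSS. 15 min preincubation plus 30 min after DTT, room temperature. Ex/Em 525/598 nm; 4-parameter Hill fit against DMSO and 10 uM DA3003.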
row,Structure (SMILES),redox activity (% of DA3003)
1,COc1cc2c(c(O)c1OC/C=C(\C)CC/C=C(/C)CCC=C(C)C)CN(C(CCC(=O)O)C(=O)O)C2=O (centres undefined),-4.04% [at 25.6 µM] (inactive)
2,CC(NC(=O)c1ccccc1N)C(=O)O (centres undefined),-17.1% (inactive)
3,O=C(Nc1ccccc1)Nc1ccc(-c2ccc(C(=O)C3CCCC3C(=O)O)cc2)cc1 (centres undefined),19.4% (inactive)
4,CC1(C)CC[C@]2(C(=O)O)CC[C@]3(C)C(=CCC4[C@@]5(C)C[C@@H](O)[C@H](O)[C@](C)(CO)C5CC[C@]43C)[C@@H]2[C@@H]1O (some centres undefined),-9.37% [at 25.6 µM] (inactive)
5,CC(C)c1ccc2c(c1)CCC1[C@](C)(C(=O)O)CCC[C@]21C (some centres undefined),14.9% (inactive)
6,C/C=C(/C)C(=O)O[C@H]1C[C@]2(C)O[C@@H]2[C@@H](OC(C)=O)[C@@]2(C)CC[C@@](O)(C(C)C)[C@H]12,0.984% (inactive)
7,Cc1ccccc1-n1nc(-c2c(-c3ccc(F)cc3)nn3c2NC[C@@H](CO)C3)ccc1=O,-4.95% (inactive)
8,CSCC[C@H](NC(=O)[C@H](CO)NC(=O)[C@H](CCC(=O)O)NC(C)=O)C(=O)N[C@H](C=O)CC(=O)O (Ac-ESMD-aldehyde),-1.61% [at 11.5 µM] (inactive)
9,CC(C)[C@](O)(c1ccc2cc(OC(F)F)c(OC(F)F)cc2c1)c1cn[nH]n1,-2.63% (inactive)
10,Cc1[nH]c2ccccc2c1CC(=O)N[C@@H](Cc1ccccc1)C(=O)N(C)c1ccccc1,9.4% (inactive)
11,N#Cc1cc(-c2n[nH]c(-c3ccncc3)n2)ccn1,-11.4% (inactive)
12,CC(=O)O[C@@H]1C(=O)C(C)=C(CCC(C)CC(=O)O)[C@@]2(C)CCCC(C)(C)C12 (some centres undefined),11.8% (inactive)
13,C=C1[C@@H]2CC[C@@]3(C)[C@H](c4ccoc4)OC(=O)C[C@]13O[C@H]1CC(=O)C(C)(C)[C@H](C(O)C(=O)OC)[C@]12C (some centres undefined),11.3% [at 25.6 µM] (inactive)
14,COC(=O)C(CC1CCCC1)c1ccc(S(C)(=O)=O)cc1 (centres undefined),-0.636% (inactive)
15,CC(C)/C=C1/NC(=O)C(C(C)C)n2c1nc1c(O)cccc1c2=O (centres undefined),-1.1% (inactive)
16,COc1cc(C(O)C2COC(c3ccc(OC4OC(CO)C(O)C(O)C4O)c(OC)c3)C2CO)ccc1O (centres undefined),-4.2% [at 25.6 µM] (inactive)
17,COc1cc(O)c2c(c1)C1(OC2=O)C(C)=CC(=O)C1O (centres undefined),-15.6% (inactive)
18,CC(C(=O)Nc1cc(C#N)ccc1CCCC(=O)O)c1ccc(F)c2ccccc12 (centres undefined),-2.26% (inactive)
19,C=C(C(=O)OC)[C@]12O[C@@](C)(CC[C@@]3(O)/C(=C\C)C(=O)O[C@]3(C)C[C@@H]1OC(=O)C(CO)CN1CCCC1C(=O)O)CC2=O (some centres undefined),-1.1% [at 25.6 µM] (inactive)
20,O=C(O[C@@H]1O[C@H](CO)[C@@H](O)[C@H](O)[C@H]1O)c1ccccc1,-11.4% (inactive)
21,OC[C@@]1(O)CO[C@@H](OC[C@H]2O[C@@H](Oc3ccccc3)[C@H](O)[C@@H](O)[C@@H]2O)[C@@H]1O,-10.4% (inactive)
22,CC(C)=CCC[C@](C)(O[C@@H]1O[C@H](CO[C@@H]2OC[C@H](O)[C@H](O)[C@H]2O)[C@@H](O)[C@H](O)[C@H]1O)[C@H]1CC[C@]2(C)[C@@H]1[C@H](O)C[C@@H]1[C@@]3(C)CC[C@H](O[C@@H]4O[C@H](CO)[C@@H](O)[C@H](O)[C@H]4O[C@@H]4O[C@H](CO)[C@@H](O)[C@H](O)[C@H]4O)C(C)(C)[C@@H]3CC[C@]12C,5.51% [at 25.6 µM] (inactive)
23,C[C@H]1CC[C@@]2(OC1)O[C@H]1CC3C4CC[C@H]5C[C@@H](O)CC[C@]5(C)C4CC(=O)[C@]3(C)[C@H]1[C@@H]2C (some centres undefined),1.2% [at 25.6 µM] (inactive)
24,C/C=C(/C)C(=O)OC1C2OC2C2(CO2)C2C3OC(=O)C(C)C3CCC12C (centres undefined),-6.97% (inactive)
25,CC1=C2C(=O)C=C(CO[C@@H]3O[C@H](CO)[C@@H](O)[C@H](O)[C@H]3O)[C@@H]2[C@H]2OC(=O)[C@H](C)[C@@H]2CC1,-7.42% [at 25.6 µM] (inactive)
26,CN(C)CC(c1ccc(O)cc1)C1(O)CCCCC1 (centres undefined),-0.928% (inactive)
27,C=C1C[C@]23C[C@@]1(O)CC[C@H]2[C@@]12C=C[C@H](O)[C@@](C)(C(=O)O1)[C@H]2[C@@H]3C(=O)O,-11.3% (inactive)
28,CC1=CCC[C@@H]2[C@](CCc3ccoc3)(C(=O)O)[C@H](C)CC[C@@]12C,-1.83% (inactive)
29,C[C@@H]1O[C@@H](OC(=O)Cc2ccccc2)[C@H](O)[C@H](O)[C@H]1O,-8.07% (inactive)
